Data: PubChem BioAssay (NCATS)
Results filed as inconclusive are left out. The source made the active and inactive calls. The call rests on the fitted dose curve; in most records, active means well fitted cell-killing curve with a large enough effect; inconclusive means small, poorly fitted or top-dose-only effect, or effect the other way; inactive means no such curve, though single readings can be large or run the other way.

Tests used:
[1] = Quantitative High-Throughput drug screen in 47 multiple myeloma cell lines against the NCATS MIPE library collection: MM1R_ATCC cell viability assay (AID 1918981); further: nearly all actives have a fitted effect of over 35% in size
Outline: (§1)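 Readout: median RLU from CellTiter-Glo after 5 min at room temperature. Preceding step was 48 h drug treatment of 500 cells/well at 37 °C, 5% CO2, with DMSO-only and media-only control wells.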

[2] = Quantitative High-Throughput drug screen in 47 multiple myeloma cell lines against the NCATS MIPE library collection: LP1_DSMZ cell viability assay (AID 1918982); further: nearly all actives have a fitted effect of over 35% in size
Outline: as §1

[3] = Quantitative High-Throughput drug screen in 47 multiple myeloma cell lines against the NCATS MIPE library collection: KMS28PE_JCRB cell viability assay (AID 1918983); further: nearly all actives have a fitted effect of over 35% in size
Outline: as §1

[4] = Quantitative High-Throughput drug screen in 47 multiple myeloma cell lines against the NCATS MIPE library collection: KMS34_JCRB cell viability assay (AID 1918985); further: nearly all actives have a fitted effect of over 40% in size
Outline: as §1

[5] = Quantitative High-Throughput drug screen in 47 multiple myeloma cell lines against the NCATS MIPE library collection: OCIMY7_PLB cell viability assay (AID 1918987); details: OCI-MY7 myeloma viability, CellTiter-Glo ATP, 48 h; viability (% of DMSO): at 45.8 µM (top of the series); further: nearly all actives have a fitted effect of over 65% in size
Outline: as §1

[6] = Quantitative High-Throughput drug screen in 47 multiple myeloma cell lines against the NCATS MIPE library collection: OCIMY5_PLB cell viability assay (AID 1918988); further: nearly all actives have a fitted effect of over 65% in size
Outline: as §1

[7] = Quantitative High-Throughput drug screen in 47 multiple myeloma cell lines against the NCATS MIPE library collection: SKMM1_PLB cell viability assay (AID 1919863); details: SKMM1 myeloma viability, CellTiter-Glo ATP, 48 h; viability: hits give low values; further: nearly all actives have a fitted effect of over 35% in size
Outline: as §1

[8] = Quantitative High-Throughput drug screen in 47 multiple myeloma cell lines against the NCATS MIPE library collection: XG1_PLB cell viability assay (AID 1919866); further: nearly all actives have a fitted effect of over 35% in size
Outline: as §1

[9] = Quantitative High-Throughput drug screen in 47 multiple myeloma cell lines against the NCATS MIPE library collection: PE2_PLB cell viability assay (AID 1919869); further: nearly all actives have a fitted effect of over 35% in size
Outline: as §1

[10] = Quantitative High-Throughput drug screen in 47 multiple myeloma cell lines against the NCATS MIPE library collection: PCM6_Riken cell viability assay (AID 1919870); further: nearly all actives have a fitted effect of over 30% in size
Outline: as §1

[11] = Quantitative High-Throughput drug screen in 47 multiple myeloma cell lines against the NCATS MIPE library collection: RPMI8226_ATCC cell viability assay (AID 1919871); further: nearly all actives have a fitted effect of over 30% in size
Outline: as §1

[12] = Quantitative High-Throughput drug screen in 47 multiple myeloma cell lines against the NCATS MIPE library collection: OPM2_DSMZ cell viability assay (AID 1919872); further: nearly all actives have a fitted effect of over 30% in size
Outline: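 Luminescent ATP measurement with CellTiter-Glo gives viability, scaled between DMSO-only wells (100%) and media-only wells (0%). Cells, 500 per well, faced library compounds for 48 hours at 37C.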

[13] = Quantitative High-Throughput drug screen in 47 multiple myeloma cell lines against the NCATS MIPE library collection: KMS28BM_JCRB cell viability assay (AID 1919874); further: nearly all actives have a fitted effect of over 35% in size
Outline: as §1

[14] = Quantitative High-Throughput drug screen in 47 multiple myeloma cell lines against the NCATS MIPE library collection: OPM1_PLB cell viability assay (AID 1918989); further: nearly all actives have a fitted effect of over 40% in size
Outline: as §1

[15] = Quantitative High-Throughput drug screen in 47 multiple myeloma cell lines against the NCATS MIPE library collection: UTMC2_PLB cell viability assay (AID 1919868); details: CellTiter-Glo ATP luminescence, 48 h; viability (% of DMSO control): at 45.8 µM (top of the series); further: nearly all actives have a fitted effect of over 55% in size
Outline: as §1

[16] = Quantitative High-Throughput drug screen in 47 multiple myeloma cell lines against the NCATS MIPE library collection: KMS11_JCRBsus cell viability assay (AID 1919873); further: nearly all actives have a fitted effect of over 50% in size
Outline: as §1

[17] = Quantitative High-Throughput drug screen in 47 multiple myeloma cell lines against the NCATS MIPE library collection: U266_ATCC cell viability assay (AID 1919864); further: nearly all actives have a fitted effect of over 35% in size
Outline: as §1

[18] = Quantitative High-Throughput drug screen in 47 multiple myeloma cell lines against the NCATS MIPE library collection: XG6_PLB cell viability assay (AID 1919865); further: nearly all actives have a fitted effect of over 40% in size
Outline: as §1

[19] = Quantitative High-Throughput drug screen in 47 multiple myeloma cell lines against the NCATS MIPE library collection: VP6_DJ cell viability assay (AID 1919867); further: nearly all actives have a fitted effect of over 40% in size
Outline: as §1
Potency means the concentration at half of the fitted maximal effect.

N#CC(=C(N)Sc1ccc(N)cc1)c1ccccc1C(F)(F)F
active: Potency [1] 14800 nM | Potency [2] 16600 nM | Potency [3] 6620 nM | Potency [5] 148 nM | Potency [6] 16600 nM | Potency [7] 7430 nM | Potency [8] 2960 nM | Potency [9] 2960 nM | Potency [11] 13200 nM
inactive: Potency [4] | Potency [10] | Potency [12] | Potency [13]

CC[C@]12C=CCN3CC[C@@]4(c5cc([C@@]6(C(=O)OC)C[C@H]7C[C@@H](C(C)(F)F)CN(Cc8c6[nH]c6ccccc86)C7)c(OC)cc5N(C)[C@H]4[C@@](O)(C(=O)OC)[C@H]1OC(C)=O)[C@@H]32
active: Potency [1] 469 nM | Potency [2] 20.9 nM | Potency [3] 4.7 nM | Potency [4] 5.9 nM | Potency [5] 1 nM | Potency [6] 1.9 nM | Potency [14] 16.6 nM | Potency [7] 9.3 nM | Potency [15] 1 nM | Potency [10] 10.5 nM | Potency [11] 166 nM | Potency [12] 11.8 nM | Potency [16] 2.6 nM

Cc1ccc([N+](=O)[O-])cc1S(=O)(=O)N(C)N=Cc1cnc2ccc(Br)cn12
active: Potency [1] 33.2 nM | Potency [2] 26.4 nM | Potency [3] 41.8 nM | Potency [4] 14.8 nM | Potency [6] 18.7 nM | Potency [14] 8.3 nM | Potency [7] 52.6 nM | Potency [17] 20.9 nM | Potency [9] 7.4 nM | Potency [11] 46.9 nM | Potency [12] 59 nM | Potency [16] 6.6 nM | Potency [13] 23.5 nM

O=C1c2cccc(O)c2C(=O)c2c(O)cc(CO)cc21
inactive: Potency [1] | Potency [5] | Potency [14] | Potency [8] | Potency [9] | Potency [10] | Potency [12] | Potency [16] | Potency [13]
active: Potency [2] 16600 nM | Potency [3] 5900 nM | Potency [11] 16600 nM

Cn1cc(-c2ccc3ncc(Cc4ccc5ncccc5c4)n3n2)cn1
inactive: Potency [1] | Potency [2] | Potency [3] | Potency [4] | Potency [11] | Potency [12] | Potency [13]
active: Potency [7] 2090 nM | Potency [10] 13200 nM

O=C(O)C=Cc1ccc(Cn2ccnc2)cc1
inactive: Potency [1] | Potency [2] | Potency [3] | Potency [4] | Potency [14] | Potency [18] | Potency [8] | Potency [19] | Potency [15] | Potency [9] | Potency [10] | Potency [12] | Potency [13]

C=CC(=O)Nc1cccc(Nc2nc(NC3CCC(N(C)C)CC3)nc3c2ncn3C(C)C)c1 (configuration not stated)
active: Potency [1] 187 nM | Potency [2] 372 nM | Potency [3] 469 nM | Potency [5] 74.3 nM | Potency [6] 52.6 nM | Potency [14] 469 nM | Potency [7] 935 nM | Potency [17] 296 nM | Potency [18] 16.6 nM | Potency [8] 105 nM | Potency [19] 235 nM | Potency [15] 132 nM | Potency [9] 209 nM | Potency [10] 209 nM | Potency [11] 1050 nM | Potency [12] 1870 nM | Potency [16] 372 nM | Potency [13] 209 nM

C=C1C[C@@]2(O)O[C@@]3(C[C@H]2C(C)C)[C@H](C)CC[C@H]13
inactive: Potency [1] | Potency [2] | Potency [3] | Potency [4] | Potency [6] | Potency [14] | viability [7] 114% | Potency [17] | Potency [18] | Potency [19] | Potency [15] | Potency [9] | Potency [10] | Potency [12] | Potency [16] | Potency [13]

COc1ccc2cc([S+]([O-])Cc3ncc(C)c(OC)c3C)nc2c1
inactive: Potency [1] | Potency [2] | Potency [3] | Potency [4] | viability [7] 122% | Potency [18] | Potency [8] | Potency [19] | Potency [10] | Potency [11] | Potency [16]

CC(C=CC1=C(C)CCCC1(C)C)=CC=CC(C)=CC(=O)Nc1ccc(O)cc1
active: Potency [1] 17100 nM | Potency [2] 17100 nM | Potency [3] 21500 nM | Potency [5] 4290 nM | Potency [6] 9590 nM | Potency [14] 3400 nM | Potency [7] 19100 nM | Potency [17] 38200 nM | Potency [18] 13600 nM | Potency [8] 15200 nM | Potency [19] 12100 nM | Potency [15] 15200 nM | Potency [9] 12100 nM | Potency [10] 13600 nM | Potency [11] 24100 nM | Potency [12] 17100 nM | Potency [16] 19100 nM | Potency [13] 17100 nM

C#CCC(Cc1cnc2nc(N)nc(N)c2n1)c1ccc(C(=O)N[C@@H](CCC(=O)O)C(=O)O)cc1 (some centres not stated)
active: Potency [1] 11.8 nM | Potency [2] 41.8 nM | Potency [4] 209 nM | Potency [14] 166 nM | Potency [17] 372 nM | Potency [18] 41.8 nM | Potency [8] 59 nM | Potency [19] 118 nM | Potency [15] 372 nM | Potency [9] 418 nM | Potency [12] 33.2 nM | Potency [16] 93.5 nM | Potency [13] 33.2 nM
inactive: Potency [3] | Potency [6] | viability [7] 117% | Potency [11]

FC(F)c1nc2ccccc2n1-c1nc(N2CCOCC2)nc(N2CCOCC2)n1
active: Potency [1] 743 nM | Potency [2] 20.9 nM | Potency [3] 418 nM | Potency [4] 1320 nM | Potency [5] 372 nM | Potency [6] 1320 nM | Potency [7] 1480 nM | Potency [18] 590 nM | Potency [8] 209 nM | Potency [19] 132 nM | Potency [15] 118 nM | Potency [9] 372 nM | Potency [11] 296 nM | Potency [12] 2090 nM
